This note sets out measurements from PubChem BioAssay (NCI).

Compounds without any hit were thinned out: in the full panel of roughly 83,000, 20% have a hit.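 Activity criterion: percent growth below 10, measured after cells in 96-well plates were exposed to a single compound concentration for 48 hours.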 Values without a mark were called inactive. Active and inactive are the calls of the source.

Test systems include NCI-H23 lung; NCI-H226 lung; NCI-H322M lung; HOP-62 NSCLC; NCI-H460 lung; HOP-92 NSCLC; NCI-H522 lung; A549/ATCC NSCLC; 786-0 renal; COLO 205 colon; DU-145 prostate; K-562 leukemia; MALME-3M melanoma; MDA-MB-231 breast; RXF 393 renal; SF-268 CNS; SF-295 CNS; SF-539 CNS; UACC-257 melanoma; M14 melanoma.
Experiment in all cases: NCI-60 one-dose screen, 48 h (100 = growth as untreated, 0 = no growth, -100 = all killed)
Conditions in all cases: 10 µM unless noted

Take `CC1=C(C)C(=O)C(Nc2cccc(C)c2)=C(Br)C1=O`: the growth in the test with NCI-H23 lung is 85.1%; in the test with NCI-H226 lung it was 92.2%; in the test on NCI-H322M lung it was 98.4%; in the test with HOP-62 NSCLC it was 90.7%; with NCI-H460 lung, 103%; with HOP-92 NSCLC, -35.5% (active). Also, the growth is 94.6% in the test with NCI-H522 lung; 101% in the test with A549/ATCC NSCLC; 107% in the test with 786-0 renal; 126% with COLO 205 colon; 104% in the test with DU-145 prostate; 2.13% (active) with K-562 leukemia. The growth in the test on MALME-3M melanoma is 117%; in the test on MDA-MB-231 breast, 67.8%; in the test on RXF 393 renal, 106%; in the test on SF-268 CNS it was 100%; with SF-295 CNS, 100%; with SF-539 CNS, 98.2%. In addition, the growth in the test on UACC-257 melanoma is 84.8%; with M14 melanoma, 104%.
Regarding `CSc1ccc(/C(=N/N=C(N)N)c2ccc(Cl)cc2)cc1`, the growth is 12.6% with NCI-H23 lung; 27% in the test with NCI-H226 lung; 30.1% in the test on NCI-H322M lung; 6.91% (active) with HOP-62 NSCLC; -12.7% (active) in the test on NCI-H460 lung; -4.16% (active) with HOP-92 NSCLC. In addition, the growth in the test with NCI-H522 lung is -41.9% (active); with A549/ATCC NSCLC, 4.66% (active); with 786-0 renal, 4.8% (active); in the test with COLO 205 colon, -89.4% (active); with DU-145 prostate, 9.65% (active); in the test on K-562 leukemia it was 1.76% (active). Also, the growth in the test on MALME-3M melanoma is 22.5%; with MDA-MB-231 breast, 7.57% (active); in the test with RXF 393 renal, 16.5%; in the test with SF-268 CNS, 19.3%; in the test with SF-295 CNS, 8.73% (active); in the test with SF-539 CNS, -10.3% (active). The growth in the test with UACC-257 melanoma was 57.8%; with M14 melanoma it was -90.9% (active).
Turning to `COc1ccc2[nH]cc(/C=N/Nc3ccnc4cc(Cl)ccc34)c2c1`, the growth in the test on NCI-H23 lung was -91.8% (active); in the test with NCI-H226 lung, -78.7% (active); in the test on NCI-H322M lung, -100% (active); in the test with HOP-62 NSCLC it was -56.7% (active); in the test with NCI-H460 lung, -78.1% (active); with HOP-92 NSCLC it was -91.6% (active). For the same compound, the growth with NCI-H522 lung is -62.4% (active); in the test on A549/ATCC NSCLC, -49.2% (active); with 786-0 renal, -92.3% (active); in the test on COLO 205 colon, -56.7% (active); with DU-145 prostate, -98.9% (active); in the test with K-562 leukemia, -4.83% (active). Also, the growth is -97.7% (active) in the test on MALME-3M melanoma; -93.9% (active) in the test on MDA-MB-231 breast; -100% (active) in the test with RXF 393 renal; -60.7% (active) in the test with SF-268 CNS; -100% (active) in the test with SF-295 CNS; -100% (active) with SF-539 CNS. Besides, the growth in the test on UACC-257 melanoma was -84.2% (active); in the test on M14 melanoma, -79.7% (active).
As to `C=C(C)[C@@H]1CC[C@]2(C(=O)NC3CCCCC3)CC[C@]3(C)[C@H](CC[C@@H]4[C@@]5(C)CC[C@H](N)C(C)(C)[C@@H]5CC[C@]43C)[C@@H]12`, the growth in the test with NCI-H23 lung was 106%; in the test with NCI-H226 lung, 94.2%; in the test with NCI-H322M lung, 108%; in the test on HOP-62 NSCLC, 104%; in the test with NCI-H460 lung it was 98.7%; in the test with HOP-92 NSCLC it was 73.1%. Further, the growth in the test with NCI-H522 lung is 93.2%; in the test with A549/ATCC NSCLC, 91.9%; in the test with 786-0 renal it was 84.6%; in the test on COLO 205 colon, 52.9%; in the test on DU-145 prostate it was 105%; in the test on K-562 leukemia it was -34.7% (active). Also, the growth with MALME-3M melanoma was 95.3%; in the test with MDA-MB-231 breast, 108%; in the test with RXF 393 renal it was 93.7%; in the test on SF-268 CNS, 91.6%; in the test with SF-295 CNS it was 103%; with SF-539 CNS it was 98.5%. The growth with UACC-257 melanoma is 105%; in the test on M14 melanoma, 103%.
Regarding `CC(=O)N(O)CCCCCNC(=O)CCC(=O)N(O)CCCCCNC(=O)CCC(=O)N(O)CCCCCN(CCCCCCCCCC[P+](c1ccccc1)(c1ccccc1)c1ccccc1)CCCCCCCCCC[P+](c1ccccc1)(c1ccccc1)c1ccccc1`, the growth in the test on NCI-H23 lung was -16.5% (active); in the test with NCI-H226 lung, -6.05% (active); in the test on NCI-H322M lung, -28.9% (active); in the test on HOP-62 NSCLC, 7.35% (active); in the test with NCI-H460 lung, -12.4% (active); in the test with HOP-92 NSCLC it was -18.4% (active). The growth is -18.8% (active) in the test on NCI-H522 lung; 9% (active) in the test with A549/ATCC NSCLC; 21.5% in the test on 786-0 renal; -43.4% (active) with COLO 205 colon; 14.9% in the test with DU-145 prostate; 9.98% (active) with K-562 leukemia. Moreover, the growth in the test with MALME-3M melanoma was -17.4% (active); with MDA-MB-231 breast, 16.4%; with RXF 393 renal, -9.88% (active); with SF-268 CNS, 16.2%; in the test on SF-295 CNS, 12.7%; in the test with SF-539 CNS, -8.94% (active). The growth was -10.9% (active) with UACC-257 melanoma and 11% in the test on M14 melanoma.
`Fc1ccc2nc(-c3cnn4cccnc34)sc2c1`: the growth in the test on NCI-H23 lung is 93.3%; in the test on NCI-H226 lung it was 83.1%; with NCI-H322M lung, 67.5%; with HOP-62 NSCLC it was 85.1%; with NCI-H460 lung, 88.2%; with HOP-92 NSCLC, 78.9%. For the same compound, the growth in the test on NCI-H522 lung was 93.5%; in the test with A549/ATCC NSCLC, 81%; with 786-0 renal, 101%; in the test with COLO 205 colon it was 102%; in the test with DU-145 prostate it was 103%; in the test on K-562 leukemia it was 86.2%. The growth is 108% in the test with MALME-3M melanoma; 84.3% in the test with MDA-MB-231 breast; 92.9% in the test on RXF 393 renal; 82.5% in the test on SF-268 CNS; 100% in the test with SF-295 CNS; 86.7% in the test on SF-539 CNS. Also, the growth with UACC-257 melanoma was 100%; with M14 melanoma, 101%.
For the compound `N#Cc1c(-c2cccs2)cc(-c2cnccn2)nc1SCC(=O)N/N=C/c1ccncc1`, the growth in the test with NCI-H23 lung is 102%; in the test on NCI-H226 lung, 104%; in the test on NCI-H322M lung, 116%; with HOP-62 NSCLC it was 106%; in the test with NCI-H460 lung it was 108%; in the test on HOP-92 NSCLC, 98.4%. Also, the growth in the test with NCI-H522 lung is 96.1%; in the test with A549/ATCC NSCLC it was 107%; in the test on 786-0 renal, 104%; in the test on COLO 205 colon it was 118%; in the test on DU-145 prostate, 112%; in the test with K-562 leukemia it was 96.1%. The growth in the test on MALME-3M melanoma was 120%; with MDA-MB-231 breast, 102%; in the test on RXF 393 renal, 105%; in the test with SF-268 CNS, 106%; in the test on SF-295 CNS, 99.4%; in the test on SF-539 CNS, 97.6%. Also, the growth in the test on UACC-257 melanoma was 107%; in the test on M14 melanoma, 110%.
